Assay results: the supplement of paper PMC6555819

Experiments:
Experiment in all cases: PBM binding z-score (relative to random genomic background probes); higher = stronger binding; sequences stand for … in GC…GCGATTGACAGCGTAGAATGAAGG
[1] = system: RARb homodimer (NR concentration 270 nM)
Outline: (§1)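 Custom Agilent 4×180K protein-binding microarrays carried double-stranded probes. Their 34-nt variable regions held direct-repeat seeds, single-nucleotide variants, half-site ablations and random human genomic background sequences. Arrays were incubated 1 h with ligand-free nuclear receptor dimers in PBS pH 7.4, 2% milk, 0.02% Triton X-100, 1 mM DTT, 0.2 mg/mL BSA and 0.4 mg/ml salmon testes DNA. Antibodies against each partner (one per run) detected binding, and scanned fluorescence was regression-normalized. Binding z-scores use random background probes as reference.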

[2] = system: RARg:RXRa (NR concentration 270 nM, RXRa partner concentration 90 nM)
Outline: as §1

[3] = system: RARg homodimer (NR concentration 270 nM)
Outline: as §1

[4] = system: RXRa DBDmut IVT, anti-RXR (DBD mutation: RXRa K156A/R161A, NR concentration 90 nM)
Outline: as §1

[5] = system: RXRa homodimer (NR concentration 180 nM)
Outline: as §1

[6] = system: THRa:RXRa (NR concentration 90 nM, RXRa partner concentration 90 nM)
Outline: as §1

[7] = system: THRa homodimer (NR concentration 90 nM)
Outline: as §1

[8] = system: VDR:RXRa (NR concentration 270 nM, RXRa partner concentration 90 nM)
Outline: as §1

[9] = system: VDR homodimer (NR concentration 270 nM)
Outline: as §1

Sequence	PBM binding z-score [1]	PBM binding z-score [2]	PBM binding z-score [3]	PBM binding z-score [4]	PBM binding z-score [5]	PBM binding z-score [6]	PBM binding z-score [7]	PBM binding z-score [8]	PBM binding z-score [9]
GCTTACGGGGCAAAGGTTATAGCATGAATAGAAT	1.58	3.73	1.43	1.11	4.42	1.89	-0.425	2.08	-0.046
TCGAGGAGGTTACCAATGGGGCATTCAGCTTTCT	1.69	2.85	1.13	0.716	1.83	1.06	-0.297	1.13	0.112
TAGCCTACGTCATGGGCCAGTATACCACGCGAAC	-0.00941	-0.29	-0.1	-0.76	-0.0748	-0.335	-0.4	-0.472	-0.575
GCTAGCAGCCCATTTGGGTCACTCAATGACGGGC	1.07	0.319	0.556	-0.892	0.587	1.24	0.119	-0.389	-0.375
CCGTCTGGGGCATAAGGTTACCATAAGCCAGCCC	1.92	1.86	1.18	-0.715	1.23	2.17	1.31	0.256	0.173
TCATATAGGTAAATGCTATGTGAAAGTCCGATCT	-0.22	0.473	0.452	1.17	0.894	0.0535	0.0976	0.852	0.435
GATACAGGGTCTGCTAGAGGCCAGAGTATGGAAA	0.393	0.857	0.279	-0.877	-0.0451	-0.093	-0.687	-0.492	-0.39
ATCTCTAGGTAAAGCTAGTTCAGTGAATGCAAAT	0.208	0.0635	0.23	-0.0872	0.134	1.15	0.00789	0.818	0.525
CCTCGGAGGACAGAAGGTCAGAGCTGTCCGCTTT	3.43	3.39	2.55	0.0371	1.89	2.22	-0.0461	1.02	-0.131
AGAACGAGGGCAAGGAGTTGATAGCACGGGTGGC	0.992	1.21	1.49	1.12	0.867	0.885	-0.277	3.32	1.93
ATACCAAGGTGATCGTGAGCTCGTTGATACTAAC	0.153	-0.0277	0.19	-0.225	0.139	0.678	0.422		-0.219
CCGACTGGGTCAGAAAGGTTACCATACCATCCGG	3.1	3.34	3.44	-0.333	3.12	2.09	0.207	4.2	1.14
ACTAGCAGGCCAAGGGTCACGCAAGATTAGTCCG	4.29	5.29	4.8	0.355	5.96	3.38	0.69	3.76	1.24
TCGAGTAGGTTTGGGGCATTCAGAATGGCGTCGA	0.408	-0.658	-0.913	0.194	-0.158	0.0533	0.0117	-0.0942	-0.0123
TCGAGTAGGTTAGTCGGGGCATTCATCCAACATA	0.534	-0.0149	0.214	0.518	0.053	1.19	0.047	2.37	0.435
ATCTCTAGGTAACCAAGTTCATTGAATGCCGAAC	2.07	1.42	1.35	2.39	1.29	2.2	1.25	5.68	5.53
CCGAGTTGGTTATGGGGCATTCAGGCAACGGTGA	0.393	-0.17	-0.319	1.14	0.0354	0.111	0.472	0.221	0.996
TCTCGGAGGAGACGAAGGTCAGAGCTTTCCAGAG	2.74	1.88	1.77	-0.234	1.63	1.11	-0.507	0.483	-0.413

Sequence	PBM binding z-score [1]	PBM binding z-score [2]	PBM binding z-score [3]	PBM binding z-score [4]	PBM binding z-score [5]	PBM binding z-score [6]	PBM binding z-score [7]	PBM binding z-score [8]	PBM binding z-score [9]
TGAATGATGTTAAAGATCAGGGAACGTGGCGTCG	-0.832	0.221	0.133	-0.892	0.495	-0.238	-0.77	-0.0975	-0.0105
CCTAGCTGGCCAGGGTCACTCAAGCATTTCGCTT	2.33	3.05	2.03	0.326	3.3	2.88	0.857	2.36	0.994
TCTACTAGTTGAAGGGCAACCGACGAGTCCGTTT	0.815	0.16	0.311	1.11	0.353	-0.216	-0.254	0.635	0.707
TCTTGTAGACCAGCAGGTTAAGAAAGCTGGCCAA	0.0516	-0.0399	-0.6	0.357	0.393	0.00833	-0.609	0.209	-0.234
AGAATGAGGTTAAGATCAGGGTAACAGAATACAT	1.41	2.69	1.65	1.08	2.85	3.16	1.45	2	0.804
CGAACTAGGTCAAGGACAGTCAATCTCCGCACGC	3.32	3.79	4.63	1.46	2.57	3.19	1.96	1.61	0.563
TCGAGTAGGTTAGGGGCATTCCGAATGGCGTCGA	0.646	0.44	-0.221	0.278	0.54	0.556	-0.0824		0.859
ACTAGCAGGCCAAGTTTGGGTCCCTCAAACAAAG	-0.155	-0.211	-0.235	-0.528	-0.565	0.0407	-0.344	-0.796	-0.397
TCTAGTTGGTCAAAGCTCACACACTCGAAATGCG	0.587	0.584	0.77	1.37	0.769	0.0893	0.269	0.632	0.0543
ACAATGAGGTTATTAAGATCAGGGAATTGCGGTC	1.27	1.45	1.33	2.17	1.83	2.23	1.09	2.56	1.61
CCAGACAGGTGAGAGGGTAACTCAGCCTCGATTA	1.02	0.576	0.626	-0.231	0.666	0.388	0.0769	-0.0785	0.287
GCGACTGGGGCAAAGCAGGTTACTATAAGGTTGG	0.948	0.427	0.689	0.143	0.276	2.81	0.101	0.0986	-0.0549
TCTTGTAGATCAAAGGTTAAGAGAGCCGAAGCCT	1.45	1.84	0.766	0.28	3.32	1.18	-0.582	1.29	-0.415
GCTCGGAAGACAAGGTCAGAGCTTTGTCCGTAGA	2.34	2.28	1.86	0.349	2.11	2.52	0.95		0.19
CCAGACAGGTGAGAAGGTAACGCAGCCTCGATTA	0.798	0.793	0.415	0.201	0.556	0.331	0.41	-0.101	-0.143
TAGCCTAAGTCATTCAGGGGCCAGTATAGAAAGC	0.772	1.72	0.386	-0.0569	0.191	0.835	-0.418	-0.0562	-0.452
ATATGTATGTTATCGGGTCATTCAGTTTGCGCAT	2.47	2.01	1.75	1.81	2.28	3.26	2.66		3.18
TCTGGTTGGTCAAAGGTCACACACTCGAAATGCG	4.94	7.36	6.25	1.79	8.3	4.07	2.65		3.34
